The values that follow come from PubChem BioAssay (Tox21).

Experiment [1] deals with Cytochrome P450 2C9 (Homo sapiens) (UniProt P11712). Nature of the experiment: Cytochrome P450 Family 2 Subfamily C Member 9 (CYP2C9) small molecule antagonists: luciferase reporter qHTS assay (AID 1671198). Also: potency is read from the fitted curve at half-maximal effect. As to activity change, negative = inhibition: series mostly up to about 120 µM. In outline:
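Enzyme-substrate mix preincubated with compound 10 min at room temperature; reaction started with NADPH regeneration solution, 1 h 37C. Luminescent luciferin product read after 20 min detection reagent.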
A general note: Reporter assays use an easily measured gene product as a stand-in for the process of interest.

Experiment [2] concerns the target Cytochrome P450 1A2 (Homo sapiens) (UniProt P05177). Briefly: Cytochrome P450 Family 1 Subfamily A Member 2 (CYP1A2) small molecule antagonists: luciferase reporter qHTS assay (AID 1671199). Also: potency is read from the fitted curve at half-maximal effect. As to activity change, negative = inhibition: series mostly up to about 120 µM. In outline: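 CYP1A2 turnover of a luminogenic substrate was quantified after 1 h with NADPH regeneration at room temperature. Furafylline served as positive control.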
The target in experiment [3] is Voltage-gated inwardly rectifying potassium channel KCNH2 (Homo sapiens) (UniProt Q12809). Nature of the experiment: Human Ether-a-go-go-Related Gene (hERG) channel small molecule antagonists: fluorescence cell-based qHTS assay (AID 1671200).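 Also: hERG-expressing U2OS cells given a thallium stimulus after FluxOR II dye loading; series mostly up to about 77 µM.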 In outline:
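Cell line hERG-U2OS; dye FluxOR II, 1 h RT dark; Tl+ stimulus; ex 480/em 540 nm, read each second for 2 min.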

The target in experiment [4] is Cytochrome P450 3A4 (Homo sapiens) (UniProt P08684). Nature of the experiment: Cytochrome P450 Family 3 Subfamily A Member 4 (CYP3A4) small molecule antagonists: luciferase reporter qHTS assay (AID 1671201). Also: series mostly up to about 120 µM. In outline:
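Room-temperature assay throughout: 10 min compound–enzyme/substrate preincubation, 1 h reaction after NADPH regeneration solution, 20 min detection. Luciferin formed from proluciferin substrate is quantified by luminescence.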

Inconclusive results are not listed. The source made the active and inactive calls. Calls follow the shape of the dose curve; as a rule, active = well fitted curve in the direction sought with a large enough effect in the repeat runs; inconclusive = weak or mixed curves; inactive = no such curve, though single readings can be large; an effect the other way counts as inactive or inconclusive.
% is scaled to controls: 0 for no effect and ±100 for the full control effect.
Also: nearly all actives have a fitted effect of over 50% in size.

Cytochrome P450 2C9 (Homo sapiens), sequence (P11712 whole entry, looked up): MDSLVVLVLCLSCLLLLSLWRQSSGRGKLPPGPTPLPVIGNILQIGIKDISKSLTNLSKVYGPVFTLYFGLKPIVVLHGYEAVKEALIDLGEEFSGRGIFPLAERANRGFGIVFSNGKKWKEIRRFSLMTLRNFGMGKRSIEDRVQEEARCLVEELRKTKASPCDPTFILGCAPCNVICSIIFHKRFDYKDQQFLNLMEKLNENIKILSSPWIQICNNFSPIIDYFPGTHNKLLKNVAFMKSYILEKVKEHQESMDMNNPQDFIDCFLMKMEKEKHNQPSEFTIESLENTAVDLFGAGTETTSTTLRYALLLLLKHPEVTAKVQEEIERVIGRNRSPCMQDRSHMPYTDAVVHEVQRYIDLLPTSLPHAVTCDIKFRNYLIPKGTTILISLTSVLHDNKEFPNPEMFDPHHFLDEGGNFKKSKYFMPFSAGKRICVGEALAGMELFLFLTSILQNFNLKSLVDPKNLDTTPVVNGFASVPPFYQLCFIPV
Cytochrome P450 1A2 (Homo sapiens), sequence (P05177 whole entry, looked up): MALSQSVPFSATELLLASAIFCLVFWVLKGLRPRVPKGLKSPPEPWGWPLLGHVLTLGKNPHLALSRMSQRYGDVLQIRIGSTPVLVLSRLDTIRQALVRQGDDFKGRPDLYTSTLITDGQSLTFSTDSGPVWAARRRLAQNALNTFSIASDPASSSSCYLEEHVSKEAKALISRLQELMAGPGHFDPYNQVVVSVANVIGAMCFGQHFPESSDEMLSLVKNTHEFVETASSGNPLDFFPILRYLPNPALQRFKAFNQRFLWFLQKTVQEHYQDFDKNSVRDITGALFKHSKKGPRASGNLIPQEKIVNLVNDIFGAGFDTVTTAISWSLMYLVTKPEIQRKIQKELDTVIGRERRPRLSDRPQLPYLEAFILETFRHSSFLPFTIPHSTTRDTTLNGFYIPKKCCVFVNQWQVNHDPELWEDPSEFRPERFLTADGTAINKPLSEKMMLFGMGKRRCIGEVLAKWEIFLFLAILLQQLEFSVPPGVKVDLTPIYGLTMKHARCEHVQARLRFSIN
Voltage-gated inwardly rectifying potassium channel KCNH2 (Homo sapiens), sequence (Q12809 whole entry, looked up): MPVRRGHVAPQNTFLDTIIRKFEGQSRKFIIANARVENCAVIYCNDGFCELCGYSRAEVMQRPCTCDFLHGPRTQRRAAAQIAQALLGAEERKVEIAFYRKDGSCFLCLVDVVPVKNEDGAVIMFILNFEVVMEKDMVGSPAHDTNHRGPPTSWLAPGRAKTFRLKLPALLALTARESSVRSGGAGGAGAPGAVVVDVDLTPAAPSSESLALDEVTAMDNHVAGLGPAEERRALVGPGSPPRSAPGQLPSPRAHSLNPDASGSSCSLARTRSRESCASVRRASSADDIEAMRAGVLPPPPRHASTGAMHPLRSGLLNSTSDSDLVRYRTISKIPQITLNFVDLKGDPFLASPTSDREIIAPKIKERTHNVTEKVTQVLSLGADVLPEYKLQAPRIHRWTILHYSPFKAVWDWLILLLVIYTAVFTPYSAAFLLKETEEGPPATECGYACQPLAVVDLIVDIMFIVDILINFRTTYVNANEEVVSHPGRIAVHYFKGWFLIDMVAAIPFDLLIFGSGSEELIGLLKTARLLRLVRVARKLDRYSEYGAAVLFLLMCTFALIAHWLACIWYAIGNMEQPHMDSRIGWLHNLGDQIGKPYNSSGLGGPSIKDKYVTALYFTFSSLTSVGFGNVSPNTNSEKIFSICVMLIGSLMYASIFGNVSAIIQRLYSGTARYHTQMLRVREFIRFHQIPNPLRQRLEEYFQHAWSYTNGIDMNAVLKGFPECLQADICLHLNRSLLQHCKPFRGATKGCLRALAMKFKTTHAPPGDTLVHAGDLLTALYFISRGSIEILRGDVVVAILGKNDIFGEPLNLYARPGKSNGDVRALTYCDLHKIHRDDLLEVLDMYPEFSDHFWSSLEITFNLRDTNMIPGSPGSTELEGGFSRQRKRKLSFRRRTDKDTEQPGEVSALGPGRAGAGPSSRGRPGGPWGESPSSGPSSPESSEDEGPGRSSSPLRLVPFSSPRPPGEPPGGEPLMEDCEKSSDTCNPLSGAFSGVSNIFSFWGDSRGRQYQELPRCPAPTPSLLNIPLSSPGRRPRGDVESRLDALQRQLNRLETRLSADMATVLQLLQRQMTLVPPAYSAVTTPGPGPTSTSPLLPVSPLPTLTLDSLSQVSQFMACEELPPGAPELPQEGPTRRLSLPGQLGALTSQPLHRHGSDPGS
Cytochrome P450 3A4 (Homo sapiens), sequence (P08684 whole entry, looked up): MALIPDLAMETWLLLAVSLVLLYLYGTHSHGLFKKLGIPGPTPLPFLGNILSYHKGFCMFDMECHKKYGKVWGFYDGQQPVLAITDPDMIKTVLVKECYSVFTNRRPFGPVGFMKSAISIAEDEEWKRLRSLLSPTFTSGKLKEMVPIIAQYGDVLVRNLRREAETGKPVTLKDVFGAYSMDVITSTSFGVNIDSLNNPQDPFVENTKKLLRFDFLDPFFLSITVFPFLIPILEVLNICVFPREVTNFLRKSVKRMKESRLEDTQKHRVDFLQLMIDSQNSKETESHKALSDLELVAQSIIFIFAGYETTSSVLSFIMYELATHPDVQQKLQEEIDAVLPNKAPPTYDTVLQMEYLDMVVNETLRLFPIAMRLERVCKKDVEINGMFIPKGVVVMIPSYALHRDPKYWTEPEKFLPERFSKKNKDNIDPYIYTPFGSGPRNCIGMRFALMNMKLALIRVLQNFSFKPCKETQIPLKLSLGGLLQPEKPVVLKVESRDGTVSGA

Consider `COc1c(N2C[C@@H]3CCCN[C@@H]3C2)c(F)cc2c(=O)c(C(=O)O)cn(C3CC3)c12`, for which the Potency result in experiment [1], in experiment [2], in experiment [3] and in experiment [4] was “inactive” throughout.

Turning to `CCc1nccnc1CC`, the activity change, negative = inhibition in experiment [1] is 2.92% [at 23.6 µM] (inactive); in experiment [3] it was -2.32% [at 15.8 µM] (inactive); in experiment [4] it was 8.66% [at 23.6 µM] (inactive). In addition, the Potency entry in experiment [2] was “inactive”.

For `CCSC(=O)N(CC(C)C)CC(C)C`, the Potency entry in experiment [1], in experiment [2], in experiment [3] and in experiment [4] was “inactive” in each case.

With `N[C@@H](C(=O)N[C@@H]1C(=O)N2C(C(=O)O)=C(Cl)CS[C@H]12)c1ccccc1`, the activity change, negative = inhibition was -2.01% [at 10.5 µM] (inactive) in experiment [1], 7.47% [at 10.5 µM] (inactive) in experiment [2], -6.12% [at 6.97 µM] (inactive) in experiment [3] and -15.7% [at 10.5 µM] (inactive) in experiment [4].

In the case of `N=C(N)c1ccc2cc(OC(=O)c3ccc(N=C(N)N)cc3)ccc2c1`, the Potency entry in experiment [1], in experiment [2], in experiment [3] and in experiment [4] was “inactive” in each case.

With `CCOC(=O)C(=O)OCC`, the Potency entry in experiment [1], in experiment [2], in experiment [3] and in experiment [4] was “inactive” each time.

For `CC(C)(C)NCCNC(C)(C)C`, the Potency result in experiment [1], in experiment [2], in experiment [3] and in experiment [4] was “inactive” each time.

With `O=c1cc(CO)occ1O`, the Potency entry in experiment [1], in experiment [2], in experiment [3] and in experiment [4] was “inactive” each time.

For the compound `COC(=O)NN`, the Potency entry in experiment [1], in experiment [2], in experiment [3] and in experiment [4] was “inactive” each time.

As to `O=c1[nH]c(=O)n([C@H]2C[C@H](O)[C@@H](CO)O2)cc1I`, the Potency result in experiment [1], in experiment [2], in experiment [3] and in experiment [4] was “inactive” each time.

Consider `CCC(C)C1CCCCC1=O` (centres undefined), for which the Potency entry in experiment [1], in experiment [2], in experiment [3] and in experiment [4] was “inactive” throughout.

`CC(C)(C)c1nnc(NS(=O)(=O)c2ccccc2)s1`: in experiment [1], the Potency was 27.5 µM (active). Further, the Potency result in experiment [2], in experiment [3] and in experiment [4] was “inactive” each time.

On to `O=C(O)CN(CCOCCOCCN(CC(=O)O)CC(=O)O)CC(=O)O`, for which the activity change, negative = inhibition in experiment [1] is 4.56% [at 0.435 µM] (inactive); in experiment [2], -6.73% [at 0.435 µM] (inactive); in experiment [3], 0.825% [at 0.29 µM] (inactive); in experiment [4], 0.649% [at 0.435 µM] (inactive).

As to `FC1(F)C(F)(F)C(F)(F)C2(F)C(F)(F)C(F)(F)C(F)(F)C(F)(F)C2(F)C1(F)F` (centres undefined), the Potency entry in experiment [1], in experiment [2], in experiment [3] and in experiment [4] was “inactive” each time.

Consider `COCCCOCCCOC`, for which the Potency entry in experiment [1], in experiment [2], in experiment [3] and in experiment [4] was “inactive” each time.

Take `O=C(O)c1ccccc1OP(=O)(O)O`: the Potency entry in experiment [1], in experiment [3] and in experiment [4] was “inactive” each time. Also, in experiment [2], the Potency was 27.5 µM (active).

`Nc1nc2c(ncn2COC(CO)CO)c(=O)[nH]1`: the Potency result in experiment [1], in experiment [2], in experiment [3] and in experiment [4] was “inactive” in each case.

As to `FC(F)OC(Cl)C(F)(F)F` (centres undefined), the Potency entry in experiment [1], in experiment [3] and in experiment [4] was “inactive” in each case. Besides, the Potency in experiment [2] is 39.9 µM (active).

With `CCN1CCC[C@H]1CNC(=O)c1cc(S(N)(=O)=O)ccc1OC`, the Potency entry in experiment [1], in experiment [2], in experiment [3] and in experiment [4] was “inactive” each time.

For `CC(=O)Nc1ccc(S(N)(=O)=O)cc1`, the Potency result in experiment [1], in experiment [2], in experiment [3] and in experiment [4] was “inactive” throughout.

For the compound `CC(C)(CC(=O)O)C(=O)O`, the Potency entry in experiment [1], in experiment [3] and in experiment [4] was “inactive” throughout. In addition, in experiment [2], the Potency is 12.5 µM (active).

In the case of `NS(=O)(=O)c1ccccc1Cl`, the Potency entry in experiment [1], in experiment [2], in experiment [3] and in experiment [4] was “inactive” throughout.

As to `CN1CC(=O)NC1=N`, the Potency result in experiment [1], in experiment [2], in experiment [3] and in experiment [4] was “inactive” each time.

On to `CC(C)(O)C#CC(C)(C)O`, for which the Potency result in experiment [1], in experiment [2], in experiment [3] and in experiment [4] was “inactive” throughout.

`CCc1ccc(O)c(OC)c1`: the Potency result in experiment [1], in experiment [3] and in experiment [4] was “inactive” throughout. For the same compound, in experiment [2], the Potency was 31.7 µM (active).

`CC(C(=O)O)c1ccc(CC2CCCC2=O)cc1` (centres undefined): the Potency result in experiment [1], in experiment [2], in experiment [3] and in experiment [4] was “inactive” throughout.

With `C[N+](C)(C)CC(O)CC(=O)[O-]` (centres undefined), the Potency entry in experiment [1], in experiment [2], in experiment [3] and in experiment [4] was “inactive” throughout.

Consider `CCO/C([O-])=N/c1c[n+](N2CCOCC2)no1`, for which the Potency result in experiment [1], in experiment [2], in experiment [3] and in experiment [4] was “inactive” throughout.

As to `COc1ccc2c(c1)CCCC2=O`, the Potency entry in experiment [1], in experiment [3] and in experiment [4] was “inactive” each time. In experiment [2], the Potency was 13.8 µM (active).

As to `N[C@H](C(=O)O)c1ccc(O)cc1`, the activity change, negative = inhibition was -0.95% [at 23.6 µM] (inactive) in experiment [1], 1.26% [at 15.8 µM] (inactive) in experiment [3] and -17% [at 23.6 µM] (inactive) in experiment [4]. Moreover, in experiment [2], the Potency result is “inactive”.

Take `CC(C)NC(=O)NC(C)C`: the Potency result in experiment [1], in experiment [2], in experiment [3] and in experiment [4] was “inactive” in each case.

For the compound `C=CCS(=O)(=O)O`, the Potency entry in experiment [1], in experiment [2], in experiment [3] and in experiment [4] was “inactive” throughout.

Consider `Cc1ccc(=O)n(-c2ccccc2)c1`, for which the Potency entry in experiment [1], in experiment [2], in experiment [3] and in experiment [4] was “inactive” each time.

As for `O=C[C@H](O)[C@@H](O)[C@H](O)[C@H](O)CO`, the Potency result in experiment [1], in experiment [2], in experiment [3] and in experiment [4] was “inactive” each time.

Regarding `Cc1cccc(C)c1NC(=O)C(C)N` (centres undefined), the Potency result in experiment [1], in experiment [2], in experiment [3] and in experiment [4] was “inactive” each time.

For `CCN(CC)CCNC(=O)c1cc(S(C)(=O)=O)ccc1OC`, the Potency entry in experiment [1], in experiment [2], in experiment [3] and in experiment [4] was “inactive” each time.
